Measured values from the supplement of paper PMC10338343.
± gives the standard deviation.

Legend:
[1] = system: MILI (PIWIL2) piRISC loaded with piRNA #1 (26 nt); test: pre-steady-state target cleavage rate (min^-1); guide: piRNA #1 5'p-UGAGGUAGUAGGUUGUAUAGUAUCCA; higher = faster piRNA-guided slicing of the target; conditions: auxiliary factor: 500 nM mouse GTSF1;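 note: 1 nM active piRISC with 0.1 nM target library at 33 °C single turnover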
Outline: (§1)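 A transcribed, DNA-blocked target RNA library […] was incubated at 33 °C for 0–8 or 0–960 min with 1 nM active affinity-purified piRISC carrying one synthetic guide, in HEPES–potassium acetate buffer with or without 500 nM GTSF1 partner protein. Uncleaved targets were then sequenced and normalised to depth and to weakly complementary targets. Data from three trials were pooled, with k3 capped at 0.0001 min^-1, and a burst-and-steady-state fit yielded the pre-steady-state cleavage rate.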

[2] = system: EfPiwi piRISC loaded with piRNA #1 (26 nt); test: pre-steady-state target cleavage rate (min^-1); auxiliary factor: 500 nM Ephydatia muelleri Gtsf1; guide: piRNA #1 5'p-UGAGGUAGUAGGUUGUAUAGUAUCCA; MIWI and MILI are mouse PIWI proteins and EfPiwi is from a freshwater sponge; tags in brackets are library labels; higher = faster piRNA-guided slicing of the target
Outline: as §1

## GGAGAGGAUACUAUACAACGUACUAGCUCA
[1]
  pre-steady-state target cleavage rate: 0.00413 ± 0.0037
[2]
  pre-steady-state target cleavage rate: 0.0029 ± 0.0015

## GGAGACCUAACUAUACAACAUACUACCUCA
[1]
  pre-steady-state target cleavage rate: 0.0407 ± 0.0099
[2]
  pre-steady-state target cleavage rate: 0.00659 ± 0.0046

## GGAGACCUUACUAUACAACCUACUAGCUCA
[1]
  pre-steady-state target cleavage rate: 0.145 ± 0.02
[2]
  pre-steady-state target cleavage rate: 0.00255 ± 0.0017

## GGAGUGGAUACUAUACCACCUACUACCUCA
[1]
  pre-steady-state target cleavage rate: 0.188 ± 0.012
[2]
  pre-steady-state target cleavage rate: 0.0104 ± 0.004

## GGAGUGGAUACUAUACUACCUACUAGCUCA
[1]
  pre-steady-state target cleavage rate: 0.0877 ± 0.012
[2]
  pre-steady-state target cleavage rate: 0.0027 ± 0.0021

## GGAGACCUUAGCUAUACAACCUACUACCUCA
[1]
  pre-steady-state target cleavage rate: 0.112 ± 0.015
[2]
  pre-steady-state target cleavage rate: 0.0684 ± 0.027

## GGAGUGGAUACUAUACAACCUACUACCCCA
[1]
  pre-steady-state target cleavage rate: 0.0956 ± 0.016
[2]
  pre-steady-state target cleavage rate: 0.00727 ± 0.0025

## GGAGAGGAUACAAAACAACCUACUACCUCA
[1]
  pre-steady-state target cleavage rate: 0.128 ± 0.013
[2]
  pre-steady-state target cleavage rate: 0.00656 ± 0.0047

## GGAGUGGUAACUAUACAACCUACUACCUCA
[1]
  pre-steady-state target cleavage rate: 0.141 ± 0.016
[2]
  pre-steady-state target cleavage rate: 0.0157 ± 0.0069

## GGAGUGGAUAGAAUACAACCUACUACCUCA
[1]
  pre-steady-state target cleavage rate: 0.156 ± 0.014
[2]
  pre-steady-state target cleavage rate: 0.0062 ± 0.0044

## GGAGACCUAUCUAUACAACCUACUACCUUA
[1]
  pre-steady-state target cleavage rate: 0.103 ± 0.015
[2]
  pre-steady-state target cleavage rate: 0.0739 ± 0.027

## GGAGACGAUACUAUACAUCCUACUACCUGA
[1]
  pre-steady-state target cleavage rate: 0.237 ± 0.031
[2]
  pre-steady-state target cleavage rate: 0.00464 ± 0.0014

## GGAGUCCAUACUAUACAACCUACUACCUCA
[1]
  pre-steady-state target cleavage rate: 0.181 ± 0.015
[2]
  pre-steady-state target cleavage rate: 0.0575 ± 0.019

## GGAGACCUAACUAUACAACCUACUACUUCA
[1]
  pre-steady-state target cleavage rate: 0.084 ± 0.02
[2]
  pre-steady-state target cleavage rate: 0.00438 ± 0.0028

## GGAGAGGAUACUUUACAACCUACUACCUGA
[1]
  pre-steady-state target cleavage rate: 0.0593 ± 0.011
[2]
  pre-steady-state target cleavage rate: 0.00329 ± 0.0017

## GGAGACGAUACUAUCAACCUACUACCUCA
[1]
  pre-steady-state target cleavage rate: 0.14 ± 0.012
[2]
  pre-steady-state target cleavage rate: 0.0106 ± 0.0051

## GGAGACCAUACUAUACAACCUACGUACCUCA
[1]
  pre-steady-state target cleavage rate: 0.11 ± 0.018
[2]
  pre-steady-state target cleavage rate: 0.00254 ± 0.0023

## GGAGACCUUACUAUAGAACCUACUACCUCA
[1]
  pre-steady-state target cleavage rate: 0.125 ± 0.015
[2]
  pre-steady-state target cleavage rate: 0.00324 ± 0.0026

## GGAGUGGAUACUAUACAACCUACUAGCCUCA
[1]
  pre-steady-state target cleavage rate: 0.115 ± 0.019
[2]
  pre-steady-state target cleavage rate: 0.00369 ± 0.0017

## GGAGACCUUCACUAUACAACCUACUACCUCA
[1]
  pre-steady-state target cleavage rate: 0.107 ± 0.017
[2]
  pre-steady-state target cleavage rate: 0.00775 ± 0.0054

## GGAGACCUUACUAUACAUCCUAGUACCUCA
[1]
  pre-steady-state target cleavage rate: 0.0856 ± 0.018
[2]
  pre-steady-state target cleavage rate: 0.00256 ± 0.0016

## GGAGUGGAAUACUAUACAACCUACUACCUCA
[1]
  pre-steady-state target cleavage rate: 0.165 ± 0.0081
[2]
  pre-steady-state target cleavage rate: 0.122 ± 0.045

## GGAGACCAUACUAUACAACCUAUCUACCUCA
[1]
  pre-steady-state target cleavage rate: 0.0997 ± 0.014
[2]
  pre-steady-state target cleavage rate: 0.00419 ± 0.0028

## GGAGACCUAACUAUACAAGCUACUACCUGA
[1]
  pre-steady-state target cleavage rate: 0.235 ± 0.043
[2]
  pre-steady-state target cleavage rate: 0.00345 ± 0.003

## GGAGUGGAUACUAUACUACCUAGUACCUCA
[1]
  pre-steady-state target cleavage rate: 0.0719 ± 0.013
[2]
  pre-steady-state target cleavage rate: 0.00311 ± 0.0019

## GGAGACGAUACUUAUCAACCUACUACCUCA
[1]
  pre-steady-state target cleavage rate: 0.148 ± 0.013
[2]
  pre-steady-state target cleavage rate: 0.00522 ± 0.0041

## GGAGUGGAUACUAUACAACCUACUACCUACA
[1]
  pre-steady-state target cleavage rate: 0.122 ± 0.013
[2]
  pre-steady-state target cleavage rate: 0.068 ± 0.024

## GGAGUGGAUACUAUACUUCCUACUACCUCA
[1]
  pre-steady-state target cleavage rate: 0.202 ± 0.013
[2]
  pre-steady-state target cleavage rate: 0.0195 ± 0.01

## GGAGUGGAUACUAUACAACCAACUACGUCA
[1]
  pre-steady-state target cleavage rate: 0.00435 ± 0.0018
[2]
  pre-steady-state target cleavage rate: 0.00367 ± 0.0011

## GGAGUGGAUUCUAUACUACCUACUACCUCA
[1]
  pre-steady-state target cleavage rate: 0.155 ± 0.0078
[2]
  pre-steady-state target cleavage rate: 0.00505 ± 0.0034

## GGAGACCAGUACUAUACAACCUACUACCUCA
[1]
  pre-steady-state target cleavage rate: 0.177 ± 0.021
[2]
  pre-steady-state target cleavage rate: 0.0152 ± 0.0063

## GGAGACCUAACUAUACAACCUACUUCCUCA
[1]
  pre-steady-state target cleavage rate: 0.0606 ± 0.02
[2]
  pre-steady-state target cleavage rate: 0.00336 ± 0.0029

## GGAGACGAUACUAUACAACCUACAACGUCA
[1]
  pre-steady-state target cleavage rate: 0.00524 ± 0.0044
[2]
  pre-steady-state target cleavage rate: 0.00349 ± 0.0012

## GGAGUGCAUAGUAUACAACCUACUACCUCA
[1]
  pre-steady-state target cleavage rate: 0.125 ± 0.011
[2]
  pre-steady-state target cleavage rate: 0.0131 ± 0.0064

## GGAGUGGAUACUAUAGAACCUUCUACCUCA
[1]
  pre-steady-state target cleavage rate: 0.00415 ± 0.0015
[2]
  pre-steady-state target cleavage rate: 0.00334 ± 0.0018

## GGAGUGGAUAGUAUACAACCUACUAGCUCA
[1]
  pre-steady-state target cleavage rate: 0.00679 ± 0.003
[2]
  pre-steady-state target cleavage rate: 0.00291 ± 0.0018

## GGAGAGGAUACUAUACAACCAACUACGUCA
[1]
  pre-steady-state target cleavage rate: 0.00609 ± 0.0018
[2]
  pre-steady-state target cleavage rate: 0.00338 ± 0.0016

## GGAGUGGAUACUAUUCAAGCUACUACCUCA
[1]
  pre-steady-state target cleavage rate: 0.221 ± 0.013
[2]
  pre-steady-state target cleavage rate: 0.0053 ± 0.0025

## GGAGACCUAUGUAUUACAACCUACUACCUCA
[1]
  pre-steady-state target cleavage rate: 0.0187 ± 0.0046
[2]
  pre-steady-state target cleavage rate: 0.0036 ± 0.0033

## GGAGACCUAACUAUAACAACCUACUACCUCA
[1]
  pre-steady-state target cleavage rate: 0.0743 ± 0.018
[2]
  pre-steady-state target cleavage rate: 0.00912 ± 0.005

## GGAGACGAUACUAUACAACAUACUACCUCA
[1]
  pre-steady-state target cleavage rate: 0.0988 ± 0.0095
[2]
  pre-steady-state target cleavage rate: 0.00522 ± 0.0024

## GGAGAGGAUACUAUCCAACCUACUACCUCA
[1]
  pre-steady-state target cleavage rate: 0.232 ± 0.015
[2]
  pre-steady-state target cleavage rate: 0.00889 ± 0.004

## GGAGACGAUACUAUACAACCUACUACCUUA
[1]
  pre-steady-state target cleavage rate: 0.228 ± 0.027
[2]
  pre-steady-state target cleavage rate: 0.224 ± 0.068

## GGAGACGUUACUAUACAACCUACAACCUCA
[1]
  pre-steady-state target cleavage rate: 0.114 ± 0.015
[2]
  pre-steady-state target cleavage rate: 0.00216 ± 0.0017

## GGAGACGAUACUUUACAACCUACUUCCUCA
[1]
  pre-steady-state target cleavage rate: 0.019 ± 0.0078
[2]
  pre-steady-state target cleavage rate: 0.00221 ± 0.002

## GGAGAGGAUACUAUACAACCUACUACGUGA
[1]
  pre-steady-state target cleavage rate: 0.0154 ± 0.004
[2]
  pre-steady-state target cleavage rate: 0.00416 ± 0.0019

## GGAGUCGAUACUAUACAACCUACUACCUCA
[1]
  pre-steady-state target cleavage rate: 0.18 ± 0.013
[2]
  pre-steady-state target cleavage rate: 0.106 ± 0.034

## GGAGAGGAUACUAUACAACUUACUACCUCA
[1]
  pre-steady-state target cleavage rate: 0.0186 ± 0.0027
[2]
  pre-steady-state target cleavage rate: 0.0083 ± 0.0042

## GGAGAGGAUACAAUACAACCUACUACCUCA
[1]
  pre-steady-state target cleavage rate: 0.172 ± 0.012
[2]
  pre-steady-state target cleavage rate: 0.0112 ± 0.005

## GGAGUCGAUACUAAACAACCUACUACCUCA
[1]
  pre-steady-state target cleavage rate: 0.183 ± 0.015
[2]
  pre-steady-state target cleavage rate: 0.00865 ± 0.0048

## GGAGUGGAAACUAUACAACCUUCUACCUCA
[1]
  pre-steady-state target cleavage rate: 0.00517 ± 0.0028
[2]
  pre-steady-state target cleavage rate: 0.00484 ± 0.0029

## GGAGUGGAUACUAAACAUCCUACUACCUCA
[1]
  pre-steady-state target cleavage rate: 0.242 ± 0.013
[2]
  pre-steady-state target cleavage rate: 0.0059 ± 0.0024

## GGAGUGGAUACUAUACAUGGUACUACCUCA
[1]
  pre-steady-state target cleavage rate: 0.00713 ± 0.0016
[2]
  pre-steady-state target cleavage rate: 0.00303 ± 0.0028

## GGAGAGGAUAGUAUACAACCUACUACGUCA
[1]
  pre-steady-state target cleavage rate: 0.0614 ± 0.0098
[2]
  pre-steady-state target cleavage rate: 0.0031 ± 0.0021

## GGAGUGGAUACUAUACAUGCUACUACCUCA
[1]
  pre-steady-state target cleavage rate: 0.109 ± 0.0081
[2]
  pre-steady-state target cleavage rate: 0.00896 ± 0.0037

## GGAGAGGAAAGUAUACAACCUACUACCUCA
[1]
  pre-steady-state target cleavage rate: 0.0417 ± 0.0061
[2]
  pre-steady-state target cleavage rate: 0.00774 ± 0.0044

## GGAGUGCAUACUAUACAACCUACUACCUCA
[1]
  pre-steady-state target cleavage rate: 0.18 ± 0.0089
[2]
  pre-steady-state target cleavage rate: 0.0787 ± 0.029

## GGAGACGAUACUUUACAACCUACUACGUCA
[1]
  pre-steady-state target cleavage rate: 0.0766 ± 0.011
[2]
  pre-steady-state target cleavage rate: 0.00279 ± 0.0019

## GGAGUGGAUACUAUACAACCUACUACCCUCA
[1]
  pre-steady-state target cleavage rate: 0.104 ± 0.013
[2]
  pre-steady-state target cleavage rate: 0.00587 ± 0.002

## GGAGUGGAUAGUAUACAACCUAGUACCUCA
[1]
  pre-steady-state target cleavage rate: 0.0556 ± 0.0099
[2]
  pre-steady-state target cleavage rate: 0.00264 ± 0.0018
